According to PubChem BioAssay (NCI):
About 83,000 compounds went through this panel and 20% of them were active in at least one assay; those are over-represented in the sample as a whole.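 Single-dose data. Exposure time 48 hours. Values below 10 considered active.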 Values without a mark were called inactive. Active and inactive are the calls of the source.

Legend:
Experiment in all cases: NCI-60 one-dose screen, 48 h (100 = growth as untreated, 0 = no growth, -100 = all killed)
Conditions in all cases: 10 µM unless noted
HCT-15 colon = tested on: HCT-15 colon
HT29 colon = tested on: HT29 colon
SNB-75 CNS = tested on: SNB-75 CNS
SNB-19 CNS = tested on: SNB-19 CNS
U251 CNS = tested on: U251 CNS
PC-3 prostate = tested on: PC-3 prostate
SK-MEL-5 melanoma = tested on: SK-MEL-5 melanoma
UACC-62 melanoma = tested on: UACC-62 melanoma
LOX IMVI melanoma = tested on: LOX IMVI melanoma
SK-MEL-28 melanoma = tested on: SK-MEL-28 melanoma

| SMILES | growth (HCT-15 colon) | growth (HT29 colon) | growth (SNB-75 CNS) | growth (SNB-19 CNS) | growth (U251 CNS) | growth (PC-3 prostate) | growth (SK-MEL-5 melanoma) | growth (UACC-62 melanoma) | growth (LOX IMVI melanoma) | growth (SK-MEL-28 melanoma) |
| --- | --- | --- | --- | --- | --- | --- | --- | --- | --- | --- |
| Cc1ccc(-c2[nH][nH]c(=O)c2-c2nc3ccccc3s2)cc1 | 99.1% | 104% | 79.4% | 97.9% | 103% | 96.9% | 102% | 95.9% | 95.7% | 111% |
| COC(=O)C(CC=O)C(=O)C(=O)Nc1cccc(C(F)(F)F)c1 (stereo not given) | 108% | 99.1% | 92.8% | 102% | 79.2% | 95.7% | 99.9% | 89.7% | 85.9% | 120% |
| CC(C)(C)[Si](C)(C)OC1[C@@H](O[Si](C)(C)C(C)(C)C)[C@@H](CNC(=O)NC(=O)CCl)O[C@H]1n1cnc2c(NC(=O)Nc3ccccc3)ncnc21 (stereo not given in full) | 37.5% | -48.1% (active) | -66.2% (active) | 6.83% (active) | -75.6% (active) | -36.2% (active) | -87.7% (active) | -61.5% (active) | -88.1% (active) | -79.5% (active) |
| Cc1nn(-c2ccccc2)c(Oc2c(Cl)cccc2Cl)c1/C=N/N=c1\sc2ccccc2n1C | 25.3% | 33.7% | 86.4% | 49.7% | 28.5% | 44.1% | 20.2% | 36.2% | 26% | 64.1% |
| CCCCCCNC(=O)Nc1ccc2cc3ccc(NC(=O)NCCCCCC)cc3nc2c1 | 88.7% | 20.2% | -16.3% (active) | -47.9% (active) | -89.1% (active) | 21.5% | 3.38% (active) | -79% (active) | -79.7% (active) | -65.4% (active) |
| O=S(=O)(NCCNc1nccc(-c2c(-c3cccc(O)c3)nc3occn23)n1)c1cccc(F)c1 | 95.5% | 51.2% | 80.6% | 102% | 98.3% | 86.8% | 46.4% | 14% | 64.8% | 50.1% |
| O=C1/C=C/[C@@H](O)[C@@H]2C[C@@H](O)C[C@H]2/C=C/CCC[C@H](CCc2ccc3ncccc3c2)O1 | 6.02% (active) | -19.6% (active) | 33.2% | 28.9% | 21.7% | 18.3% | -95.8% (active) | 4.66% (active) | -66.5% (active) | -0.806% (active) |
| CCOC(=O)CSc1nc2ccccc2c(=O)n1Cc1ccc(S(N)(=O)=O)cc1 | 100% | 105% | 85.8% | 99.2% | 97.5% | 91.7% | 100% | 94.4% | 95.9% | 104% |
| Nc1c(C(=O)Nc2cccc3cnccc23)sc2nc3c(cc12)CN(Cc1ccccc1)CC3 | 107% | 108% | 96.5% | 99.6% | 108% | 91.3% | 98.8% | 96.4% | 103% | 111% |
| Cn1cc(CC2CC(=O)N(c3ccccc3)C2=O)sc1=NC(=O)c1ccccc1 (stereo not given) | 101% | 103% | 82% | 100% | 102% | 95.5% | 101% | 93.3% | 102% | 98.1% |
| COc1cccc(-c2nc3occn3c2-c2ccnc(NCCCNS(=O)(=O)c3ccc(C(F)(F)F)cc3)n2)c1 | 85.3% | 73.5% | 103% | 105% | 84.1% | 75.9% | 68.6% | 67.3% | 87.5% | 97.5% |
| O=C1CC(=O)OC(c2ccc([N+](=O)[O-])cc2)O1 | -48.8% (active) | -39.5% (active) | 9.16% (active) | 55.2% | 4.05% (active) | 37% | 18.4% | -72.2% (active) | -84.5% (active) | -17.3% (active) |
| COc1ccc(-c2nc3sccn3c2/C=C/C(=O)c2ccc3c(c2)OCO3)cc1 | 59.3% | 85% | 72.3% | 80.6% | 55.1% | 58.6% | 78.7% | 57.2% | 38.4% | 105% |
| Cc1cnc(C(=O)Nc2nc3ccc(S(=O)(=O)Nc4ccc(C(C)(C)C)cc4)cc3[nH]2)cn1 | 18% | 12.8% | 5.59% (active) | 31.6% | 18.9% | 20.8% | 10.9% | 40.2% | 42.3% | 35.8% |
| O=C(CCN1CCCC1)Nc1ccc2c(NCCCCc3ccccc3)c3ccccc3nc2c1 | 17% | 6.39% (active) | 16.6% | -49.5% (active) | -57.8% (active) | -56.8% (active) | -30.9% (active) | 65.2% | -89.3% (active) | -63.4% (active) |
| Cc1ccc(NC(=O)Cc2ccc(/C=C/C(=O)c3ncc[nH]3)cc2)cc1 | 11% | 9.43% (active) | 22.2% | 16.6% | 7.18% (active) | 53.3% | 73.9% | 66.2% | 10.9% | 86.9% |
| COc1cc(/C=C\c2cc(OC)c(OC)c(OC)c2)cc(N)c1OC | 70% | 87% | 78.7% | 88.6% | 91.2% | 82.1% | 86.7% | 74.7% | 86.8% | 97.6% |
| COc1ccc(C(=O)Nc2cccc(C3CCc4c(cc(OC)c(OC)c4OC)O3)c2)cc1 (stereo not given) | 30.2% | 17.6% | 26.3% | 53.3% | 36.4% | 49.3% | 60.2% | 38.7% | 50.3% | 61.4% |
| COc1cc2oc(-c3cccc(C(=O)Nc4ccc(Cl)cc4)c3)cc(=O)c2c(O)c1OC | 70.2% | 66.2% | 24.4% | 28.4% | 23% | 55.1% | 58.7% | 42.7% | 69.8% | 67.8% |
| CCC(CC)NCC(C)(C)O | 101% | 108% | 98.1% | 94.6% | 103% | 89.9% | 110% | 94.4% | 101% | 115% |
| O=C(c1nnc(Nc2ccccc2Br)o1)c1c[nH]c2ccccc12 | 80.1% | 100% | 89.2% | 96.8% | 96.9% | 87.6% | 89.5% | 83% | 96% | 104% |
| CC1(C)CC(O)CCCCCCOc2c(CN)cccc2NC(=O)c2nc(cnc2N)-c2ccc(cc2)S1(=O)=O (stereo not given) | -14.4% (active) | 9.7% (active) | 53.7% | 8.06% (active) | -26.6% (active) | 22.6% | -31.7% (active) | 41.3% | 13% | 43.4% |
| CC1(C)c2[nH]c3ccccc3c2C[C@]2(C)[C@H]3C(=O)C=C4[C@@H]5C[C@@](C)(C(N)=O)CC[C@]5(C)CC[C@@]4(C)[C@]3(C)CC[C@@H]12 | 65.8% | 56.3% | 89.3% | 78.6% | 70.4% | 42.1% | 72% | 70.6% | 83% | 93.3% |
| Cc1cc2c(c(C)c1Cl)C(=O)/C(=C/c1ccc(O)c(O)c1)O2 | 106% | 106% | 99% | 99.2% | 85.4% | 100% | 100% | 88.8% | 93.7% | 105% |
| COc1ccc(NC(=O)c2cc(NCc3cc(O)ccc3O)ccc2O)cc1 | 97% | 89.7% | 101% | 90% | 91.1% | 64.1% | 92.6% | 94.6% | 94.3% | 98.5% |
| C=C1C(=O)O[C@H]2[C@H]1CC/C(CNC(=O)c1cccc3ccccc13)=C\CC[C@@]1(C)O[C@@H]21 | 10.2% | 8.85% (active) | 82.6% | 66.4% | 59% | 53.7% | 60.1% | 31.4% | 24.3% | 41.2% |
